Among all 200,000 compounds or so, about 520 (0.26%) were called active. This excerpt belongs to a sample that is enriched for actives. Values without a mark were called inactive.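 The calls were made as follows: active = tissue-nonspecific alkaline phosphatase inhibition above about 50% at 20 µM in the single-dose screen (limit read from the data); inactive = the rest.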
Molecular target: Alkaline phosphatase, tissue-nonspecific isozyme (Homo sapiens) (UniProt P05186)
Assay: blockers of alkaline phosphatase TNAP activity – biochemical, luminescent, no phosphate acceptor, uHTS, primary screen (AID 1012);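 also: 0% = DMSO negative control and 100% = EDTA positive control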
Settings: purified TNAP, CDP-star luminescence, 30 min; at 20 µM; hits give high values

Sequence of Alkaline phosphatase, tissue-nonspecific isozyme (Homo sapiens) (P05186 whole entry, looked up): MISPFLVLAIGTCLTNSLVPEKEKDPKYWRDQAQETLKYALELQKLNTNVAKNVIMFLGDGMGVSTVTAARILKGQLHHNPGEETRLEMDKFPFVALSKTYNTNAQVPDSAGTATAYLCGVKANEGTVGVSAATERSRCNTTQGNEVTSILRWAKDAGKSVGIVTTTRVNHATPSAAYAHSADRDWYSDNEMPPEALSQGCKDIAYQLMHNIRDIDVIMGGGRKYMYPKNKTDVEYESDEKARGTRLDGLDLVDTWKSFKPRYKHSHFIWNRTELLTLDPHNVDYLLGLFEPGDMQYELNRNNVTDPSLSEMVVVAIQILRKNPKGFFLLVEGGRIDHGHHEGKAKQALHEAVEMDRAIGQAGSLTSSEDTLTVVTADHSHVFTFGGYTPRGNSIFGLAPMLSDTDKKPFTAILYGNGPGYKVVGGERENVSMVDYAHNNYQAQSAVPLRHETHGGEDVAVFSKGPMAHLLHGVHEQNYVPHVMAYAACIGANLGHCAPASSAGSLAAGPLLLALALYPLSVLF

Compound | inhibition
O=C(NCC(c1cccnc1)N1CCN(c2ccccc2)CC1)Oc1ccccc1 (stereo not given) | -8.6%
CN(C)CCCN=Cc1c(O)n(Cc2ccco2)c(=O)[nH]c1=O | -20.3%
O=C(N/N=C/c1c(O)n(Cc2ccccc2)c(=O)[nH]c1=O)c1ccccc1 | 94.3% (active)
CCC(=NCc1ccco1)c1c(O)n(Cc2ccccc2)c(=O)[nH]c1=O | -5.5%
O=C(OCCN1CCOCC1)C1(c2ccccc2)CCCC1 | -3%

Reference: PubChem BioAssay AID1012 (Sanford-Burnham Center for Chemical Genomics, 2008)
